For orientation: inhibition means the relative decrease from the control value, in per cent.

Active and inactive are the calls of the source. Unless noted, the rule behind the calls is not given here.

System in the first test: not listed separately
Put plainly: human hepatoma cell viability loss – ATP luminescence, cytotoxicity control for P. falciparum antimalarial project, primary screen (AID 2303;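 active = inhibition above 50%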;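 note: 0% = DMSO wells and 100% = digitonin-killed cells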). To be noted: HepG2 viability, 24-48 h, at 10 µM, stronger effect = higher value.
Turning to `N#Cc1cccc(NC(=O)Nc2ccc(CC(=O)N3CCc4cc(Cl)c(N5CCN(C/C=C/c6ccccc6)CC5)cc43)cc2)c1`, the inhibition was -4% (inactive).

Take `O=C(Nc1ccc(CN2CCN(S(=O)(=O)c3ccc(Cl)s3)CC2)cc1)c1cccs1`: the inhibition is 14% (inactive). For the compound `CC(CCCCC(=O)Nc1ccc(C(F)(F)F)cc1)NCC(O)c1cccc(Cl)c1` (centres undefined), the inhibition is 51% (active).

With `COc1ccc(NC(=O)c2cc(-c3ccc(NC(C)=O)cc3)cnc2N)cc1`, the inhibition was 10% (inactive).

In the next test the target is L-lactate dehydrogenase (Plasmodium falciparum (isolate CDC / Honduras)) (UniProt Q27743). Put plainly: PfLDH activity inhibition – cell lysate, 3D7 strain, counter-screen for P. falciparum growth inhibition project (AID 2304).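 Note: 0% = vehicle and 100% = reference inhibitor.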 To be noted: P. falciparum 3D7 crude extract, LDH APAD/NBT absorbance; at 2 µM; stronger effect = higher value.
L-lactate dehydrogenase (Plasmodium falciparum (isolate CDC / Honduras)), sequence (Q27743 whole entry, looked up): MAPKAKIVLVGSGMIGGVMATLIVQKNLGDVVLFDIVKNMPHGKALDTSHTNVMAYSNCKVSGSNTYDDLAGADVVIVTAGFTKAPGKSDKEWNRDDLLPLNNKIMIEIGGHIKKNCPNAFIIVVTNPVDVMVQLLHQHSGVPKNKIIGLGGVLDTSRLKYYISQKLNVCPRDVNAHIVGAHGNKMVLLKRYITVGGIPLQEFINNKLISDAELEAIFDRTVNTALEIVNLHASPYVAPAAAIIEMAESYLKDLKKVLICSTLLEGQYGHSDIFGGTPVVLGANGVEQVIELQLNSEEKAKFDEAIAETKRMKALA
In the case of `OC(CNc1ccnc(Nc2cccc(Cl)c2)n1)c1cccc(C(F)(F)F)c1` (centres undefined), the inhibition is 4% (inactive). In the case of `CC1CN(Cc2cccc(-c3ccc(-c4nc5ccc(F)cc5[nH]4)cc3)c2)CC(C)O1` (centres undefined), the inhibition was -3% (inactive). The same measure, in the same setting: as for `COc1cc(F)c2ncc(Cl)c([C@H](O)CN3CCC(NCc4cc5c(cn4)OCCO5)CC3)c2c1`, the figure is 4% (inactive). Still for that read-out and setting: to `COc1ccc2nc(C)cc(NN=Cc3ccccc3Cl)c2c1` belongs 5% (inactive). On the same count and under the same terms, as for `Cn1nccc1C(=O)NCCNCc1ccc(-c2ccc(-c3nc4ccc(C(F)(F)F)cc4[nH]3)cc2)cc1`, the figure is -2% (inactive); as for `COc1ccccc1C1CCN(C2CCC(NC(=O)/C=C/c3cc(F)cc(F)c3)CC2)CC1` (centres undefined), 0% (inactive). Take `CN(C)CCCOc1ccc(CCCCc2ccc(Cl)cc2C(=O)c2ccccc2)cc1`: the inhibition was -7% (inactive). Consider `O=C(C=Cc1ccc(C(=O)Nc2ccc(C3=NCCN3)cc2)cc1)Nc1ccc(C2=NCCN2)cc1`, for which the inhibition was 3% (inactive).

Consider `Cc1ccc2nc(C)cc(NC(=O)Nc3ccc(N(C)C)cc3)c2c1`, for which the inhibition was -3% (inactive). The same measure, in the same setting: to `CC(C)c1ccc(CN2CCCCC(NC(=O)c3cc(-c4ccccc4Cl)cs3)C2)cc1` (centres undefined) belongs 3% (inactive).

For the origin of these results see PubChem BioAssay.
